IDE cell inh – human IDE inhibitors in live cells, primary screen, fluorescence polarization, HEK cells, FAbetaB substrate. Insulin-degrading enzyme (Homo sapiens), P14735. FAbetaB cleavage. inhibition, % at 5.59 µM. 320,000 compounds, 0.41% hits. AID 434962, 2010;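 active means percent inhibition above the average of all tested compounds plus 3 SD, set per screening campaign, cut at about 16% in these data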;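 further: IDE supplied by intact live HEK cells; FP after avidin binding of uncleaved biotin substrate so inhibition keeps polarization high; 0% = DMSO wells and 100% = 60 µM reference IDE inhibitor Ii1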
Granule exo inh – LAMP-1 surface exposure blockers, TALL-104 cells – cell-based, flow cytometry, MLPCN library, primary screen | TALL-104 LAMP-1 surface exposure; cells stimulated with thapsigargin and PMA | inhibition, % at 10 µM | 360,000 compounds, 0.66% hits | AID 651702, 2012;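 active means inhibition above about 55%, limit read from the data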
PP1 inh – PP1-alpha phosphatase inhibitors, primary screen, counter-screen for PP5 inhibitor project, biochemical, fluorescence, OMFP substrate, single point; purified PP1alpha; inhibition, % at 6.7 µM; 320,000 compounds, 0.9% hits; Serine/threonine-protein phosphatase PP1-alpha catalytic subunit (Homo sapiens), P62136;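 active means inhibition above the mean inhibition of all tested compounds plus 3 SD, computed separately for each screening campaign, cut at about 15% in these data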
Target sequence (P62136 whole entry, looked up): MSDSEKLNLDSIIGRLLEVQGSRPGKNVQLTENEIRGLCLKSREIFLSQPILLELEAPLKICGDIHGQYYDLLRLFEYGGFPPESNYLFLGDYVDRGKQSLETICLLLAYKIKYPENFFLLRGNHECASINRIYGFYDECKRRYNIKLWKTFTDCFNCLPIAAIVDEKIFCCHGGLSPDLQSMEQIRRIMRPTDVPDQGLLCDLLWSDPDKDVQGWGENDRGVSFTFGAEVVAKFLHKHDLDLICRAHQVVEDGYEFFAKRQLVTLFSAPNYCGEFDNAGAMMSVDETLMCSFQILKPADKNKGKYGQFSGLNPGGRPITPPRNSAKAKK
PP5 inh – PP5 phosphatase inhibitors, primary screen, biochemical, fluorescence. purified PP5c, OMFP substrate fluorescence. AID 1987, 2009. 320,000 compounds, 0.18% hits. inhibition, % at 6.7 µM. Serine/threonine-protein phosphatase 5 (Homo sapiens), P53041;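 active means inhibition above the campaign's mean inhibition across all tested compounds plus 3 SD, cut at about 9.5% in these data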;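 further: 0% = DMSO only and 100% = 100 µM cantharidin control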
IDE act – human IDE activators in live cells, primary screen, fluorescence polarization, HEK cells, FAbeta-B substrate | Insulin-degrading enzyme (Homo sapiens), P14735 | FAbeta-B cleavage; 0% vehicle, 100% cell-free pure enzyme wells | activation, % at 5.96 µM | 340,000 compounds, 0.073% hits;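 active means activation above the mean of all tested compounds plus 3 SD, set per screening campaign, cut at about 17% in these data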
SKKanGAS inh – S. pyogenes SKKanGAS growth inhibitors in kanamycin, primary screen, streptokinase expression inhibitor project, SKKanGAS strain, BacTiter-Glo luminescence; 6 h; inhibition, % at 7.5 µM; 300,000 compounds, 1.3% hits;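 active means mean replicate score, as percent of positive control median, at least 50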;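 further: strain carries kanamycin resistance gene driven by streptokinase promoter and grows in 40 µg/ml kanamycin; loss of luminescence reflects streptokinase promoter inhibition or plain growth inhibition; 0% = median of DMSO wells and 100% = positive control at its reference dose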
Numbers without * were called inactive; ? = inconclusive; . = not tested or not shown. Hits are enriched below; roughly 2.8% of the tested compounds scored in any of these assays.

SMILES	IDE cell inh	Granule exo inh	PP1 inh	PP5 inh	IDE act	SKKanGAS inh
CCCOC(=O)c1ccc(Oc2c(-c3ccc(OC)cc3O)n[nH]c2C)cc1	3.2	6.1	-5.0	0.9	7.1	61.2*
COc1cccc2sc(Nc3nnc(-c4ccccc4Cl)o3)nc12	5.7	6.8	5.8	2.6	0.1	90.7*
Cc1ccc(-c2csc3nc[nH]c(=S)c23)cc1	7.5	-5.7	0.5	-0.7	-24.0	33.5
Cc1ccccc1OCC(=O)Nc1sc2c(c1C#N)CC(C)(C)NC2(C)C	4.2	59.4*	1.0	2.6	-4.3	2.1
Cc1ccc2nc(NC(=O)Cc3cccs3)sc2c1	9.3	0.1	5.3	6.5	0.3	-7.8
CCN(CC)c1nc(C(F)(F)F)nc2c1nnn2Cc1ccccc1	0.6	0.0	1.0	3.3	-1.0	57.8*
O=C(NC(=S)Nc1cccc(Cl)c1N1CCCCC1)c1ccc2c(c1)OCCO2	2.4	7.8	-4.2	-0.5	5.2	61.0*
NC(=O)[C@H](Cc1cc2ccccc2s1)NC(=O)[C@@H]1CC2(CC(c3cccc(NC(=O)[C@@H]4CCC(=O)N4)c3)=NO2)CN1C(=O)/C=C/Sc1ccccc1 (some centres undefined)	-2.4	-1.3	17.5*	1.0	6.8	16.5
N#Cc1c(Oc2ccc3ccccc3c2)sc(C(=O)c2ccccc2)c1N	2.8	41.9	-3.5	2.0	0.8	28.7
COc1ccc(CCNC(=O)c2nn(C)cc2Cl)cc1	-1.7	4.9	-7.3	1.1	-2.0	0.0
O=C(Nc1ccccc1)Nc1cc(Cl)cc(Cl)c1	-0.5	-7.9	1.6	9.1	-2.5	83.9*
CCC(=O)OCCNc1cc(Sc2nc3ccccc3s2)c2nonc2c1[N+](=O)[O-]	1.7	102.6*	2.0	2.3	-56.5	?
O=C1c2ccccc2C(c2nnnn2Cc2ccccc2)N1CCc1c[nH]c2ccccc12 (centres undefined)	.	0.0	.	.	.	.
Cc1ccc(N=Cc2c(C)[nH]n(-c3nc4ccccc4[nH]3)c2=O)cc1	2.4	-0.8	14.5	2.5	5.1	66.0*
CCc1ccc(Cc2cnc(NC(=O)C3=NCCN3)s2)cc1	6.8	2.8	17.3*	-1.4	4.1	18.0
CCN1CCN(Cc2ccc(NC(=O)c3ccc(C)c(NC(=O)c4ccc5n[nH]nc5c4)c3)cc2C(F)(F)F)CC1	-0.4	-1.1	-4.6	1.2	2.9	1.8
Nc1[nH]n2c(=O)cc(-c3ccccc3)nc2c1N=Nc1ccc(S(N)(=O)=O)cc1	0.1	15.0	16.3*	2.9	3.2	10.0
Cc1ccccc1-c1cc(=O)c2ccccc2o1	-2.9	-0.5	.	.	-5.4	.
Cc1sc2ncnc(N3CCN(Cc4ccccc4)CC3)c2c1-c1ccccc1	1.6	63.2*	3.5	-0.8	1.0	7.1
Cc1nn(C)c(C(=O)Sc2cccc(Cl)c2)c1[N+](=O)[O-]	-2.8	64.3*	-4.5	-0.6	-7.3	-8.6
CC1CCCCN1S(=O)(=O)c1ccc(C(=O)Nc2nnc(-c3ccco3)o2)cc1 (centres undefined)	-2.3	-3.4	14.1	3.0	2.9	?
CCN1CCN(Cc2ccc(NC(=O)c3ccc(C)c(NC(=O)C(=O)c4c[nH]c5ccccc45)c3)cc2C(F)(F)F)CC1	-0.9	4.4	14.6	5.9	0.2	83.0*
CC(C)CCNC(=O)CN(Cc1ccccc1)C(=O)CCC(=O)Nc1ccccn1	-0.3	-2.6	-4.7	-1.2	-4.8	-7.2
CCOC(=O)C(C)Sc1nc(-c2ccccn2)ncc1OC (centres undefined)	-0.2	2.9	12.9	1.8	4.3	41.0
N#Cc1nc(-c2ccc(OCc3ccccc3Cl)cc2)oc1NCCCn1ccnc1	7.2	.	3.2	-6.2	.	73.6*
SMILES	IDE cell inh	Granule exo inh	PP1 inh	PP5 inh	IDE act	SKKanGAS inh
C=CCOC(=O)C1=C[C@H](c2coc3ccccc3c2=O)C[C@H](OCCCCO)O1	1.5	7.2	-2.5	1.7	2.6	-1.8
CC(C)=CCc1cc(-c2oc3cc(O)cc(O)c3c(=O)c2O)ccc1O	9.5	4.9	0.3	4.2	-1.2	30.8
CC(=O)NC(c1ccc2ccccc2c1)c1ccc2cccnc2c1O (centres undefined)	11.6	9.6	14.1	0.2	-7.7	89.2*
COc1cccc2cc(C(=O)C3=C(O)C(=O)N(c4cc(C)on4)C3c3cccs3)oc12 (centres undefined)	7.8	?	23.0*	1.7	0.6	23.4
CCCCc1ccc(NC(=S)NCc2ccccc2OC)cc1	6.0	0.6	1.3	2.2	0.0	59.2*
CC(=O)c1ccc2c3c(cccc13)C(=O)N(c1c(C)nn(C)c1C)C2=O	3.7	1.9	2.8	1.9	-1.4	.
COc1cccc(C2(C)NC(=O)N(CC(=O)c3cc(C)n(C4CC4)c3C)C2=O)c1 (centres undefined)	0.1	-17.9	0.2	3.4	2.3	.
COC(=O)c1ccc(C2C(C(=O)c3cc4ccccc4o3)=C(O)C(=O)N2CCCN(C)C)cc1 (centres undefined)	1.8	3.1	-0.2	4.4	2.4	-5.1
CCOC(=O)/C(=C/C=C1\Sc2cc(C)c(C)cc2N1CC)C(C)=O	.	5.5	.	.	-123.8	-3.3
O=C(O)c1nn(CCOc2cccc(Cl)c2)c(=O)c2ccccc12	6.7	3.5	5.2	3.9	-6.4	-3.7
CC(NC(=O)c1ccc(OC2CCN(Cc3ccccn3)CC2)cc1)c1nccs1 (centres undefined)	10.1	-1.6	-1.1	2.2	-2.7	2.6
CC(=O)C1CCC2C3CCC4=CC(=O)C=CC4(C)C3C(=O)CC12C (centres undefined)	.	27.7	.	.	-6.0	.
NC(=O)C1CCN(C(=O)c2ccccc2SCC(=O)NCC2CCCCC2)CC1	1.8	-6.5	-4.2	4.4	4.1	5.9
CCc1ccc(/C(C)=N/NC(=O)CNC(=O)/C=C/c2ccco2)cc1	5.0	-1.9	1.4	-5.9	-1.4	-0.9
CCc1ccc2c(Cl)c(C(=O)N/N=C/c3c[nH]c4ccccc34)sc2c1	0.5	3.0	2.0	4.9	1.1	69.2*
CN1/C(=C/c2cccc[n+]2CCO)Sc2ccccc21	11.5	-0.2	2.5	0.9	-5.0	3.2
O=C(Nc1nc2ccccc2n1CCOc1ccc(Cl)cc1)c1ccco1	1.2	0.5	3.8	0.6	4.0	90.5*
COc1ccc(C(=O)NCC(=O)OCC(=O)N2N=C(c3ccc(Cl)cc3)CC2c2ccco2)cc1OC (centres undefined)	-3.1	5.8	-0.2	2.7	-0.1	75.9*
COc1ccc(C=O)c(-c2c(-c3ccccc3OC)sc3ccccc23)c1	.	-6.7	.	.	.	.
O=C(NCCNC(=O)c1cc(OCC(F)(F)F)ccc1OCC(F)(F)F)Nc1cccc(C(F)(F)F)c1	5.4	1.7	8.4	4.1	-0.7	2.2
O=C(Nc1ccccc1N1CCCCC1)C1CCN(C(=O)c2ccc(Cl)cc2)CC1	-1.1	-6.2	0.1	0.4	-1.2	5.7

Screens deposited in PubChem by several laboratories.
